Laboratory results as given in PubChem BioAssay.
Values without a mark were called inactive. For part of these data: Entries with a potency or affinity are not part of this list. Activity calls are given as the source filed them. Unless noted, the rule behind the calls is not given here.

Experiments:
[1] = antimalarial activity against Dd2 strain (AID 2302;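 active = growth inhibition above 50% at the single 2 µM test dose, taken to imply half-maximal potency below 2 µM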;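 note: 0% = DMSO untreated growth and 100% = chloroquine plus artemisinin killed control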); conditions: P. falciparum Dd2 in RBCs, LDH growth readout, 72 h; at 2 µM; active compounds read high
[2] = human hepatoma cell viability loss – ATP luminescence, cytotoxicity control for P. falciparum antimalarial project, primary screen (AID 2303;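 active = inhibition above 50%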;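 note: 0% = DMSO wells and 100% = digitonin-killed cells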); conditions: HepG2 viability, 24-48 h, at 10 µM, active compounds read high
[3] = target: L-lactate dehydrogenase (Plasmodium falciparum (isolate CDC / Honduras)) (UniProt Q27743); experiment: PfLDH activity inhibition – cell lysate, 3D7 strain, counter-screen for P. falciparum growth inhibition project (AID 2304);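 note: 0% = vehicle and 100% = reference inhibitor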; conditions: P. falciparum 3D7 crude extract, LDH APAD/NBT absorbance; at 2 µM; active compounds read high
Chain of L-lactate dehydrogenase (Plasmodium falciparum (isolate CDC / Honduras)) (Q27743 whole entry, looked up): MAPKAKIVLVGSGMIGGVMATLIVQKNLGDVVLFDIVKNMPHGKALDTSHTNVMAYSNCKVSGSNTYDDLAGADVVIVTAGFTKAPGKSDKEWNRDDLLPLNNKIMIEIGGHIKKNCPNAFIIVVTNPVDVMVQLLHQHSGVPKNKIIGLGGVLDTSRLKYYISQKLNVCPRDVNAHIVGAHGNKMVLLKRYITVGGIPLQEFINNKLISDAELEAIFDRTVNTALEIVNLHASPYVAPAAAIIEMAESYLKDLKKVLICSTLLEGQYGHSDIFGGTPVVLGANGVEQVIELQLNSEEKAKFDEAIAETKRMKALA

[4] = inhibition of 3D7 malaria parasite growth – strain 3D7 (AID 2306);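 note: 0% = DMSO wells and 100% = chloroquine plus artemisinin control wells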; conditions: P. falciparum 3D7 erythrocytic growth, LDH absorbance, 72 h; at 2 µM; active compounds read high
[5] = target: Calcium-dependent protein kinase 1 (Plasmodium falciparum (isolate 3D7)) (UniProt P62344); experiment: PfCDPK1 kinase inhibitors, biochemical, TCAMS library (AID 1159585; cut-off not given, nearly all actives have IC50 up to about 0.98 µM;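 note: inhibitors leave more ATP so luminescence rises with inhibition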); conditions: recombinant PfCDPK1, Kinase-Glo ATP depletion luminescence
Chain of Calcium-dependent protein kinase 1 (Plasmodium falciparum (isolate 3D7)) (P62344 whole entry, looked up): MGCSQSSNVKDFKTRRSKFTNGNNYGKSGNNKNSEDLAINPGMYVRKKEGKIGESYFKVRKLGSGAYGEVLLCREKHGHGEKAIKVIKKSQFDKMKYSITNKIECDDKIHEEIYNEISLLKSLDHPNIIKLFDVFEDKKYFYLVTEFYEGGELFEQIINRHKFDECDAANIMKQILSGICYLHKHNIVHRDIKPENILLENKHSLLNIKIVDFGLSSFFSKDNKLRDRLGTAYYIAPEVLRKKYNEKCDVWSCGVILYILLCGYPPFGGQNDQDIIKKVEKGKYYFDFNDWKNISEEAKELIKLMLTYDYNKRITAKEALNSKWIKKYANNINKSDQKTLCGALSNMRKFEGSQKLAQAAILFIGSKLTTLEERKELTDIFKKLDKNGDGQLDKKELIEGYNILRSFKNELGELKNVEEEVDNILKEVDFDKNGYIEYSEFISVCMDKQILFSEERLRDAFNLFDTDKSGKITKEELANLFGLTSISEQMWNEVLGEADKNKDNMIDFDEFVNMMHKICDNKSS

[6] = target: Plasmodium falciparum protein kinase 6 (PK6, PF3D7_1337100) (UniProt Q8IDW1); experiment: PfPK6 kinase inhibitors, biochemical, TCAMS library (AID 1159586); conditions: recombinant PfPK6, Kinase-Glo ATP depletion luminescence
Chain of Plasmodium falciparum protein kinase 6 (PK6, PF3D7_1337100) (Q8IDW1 1-305): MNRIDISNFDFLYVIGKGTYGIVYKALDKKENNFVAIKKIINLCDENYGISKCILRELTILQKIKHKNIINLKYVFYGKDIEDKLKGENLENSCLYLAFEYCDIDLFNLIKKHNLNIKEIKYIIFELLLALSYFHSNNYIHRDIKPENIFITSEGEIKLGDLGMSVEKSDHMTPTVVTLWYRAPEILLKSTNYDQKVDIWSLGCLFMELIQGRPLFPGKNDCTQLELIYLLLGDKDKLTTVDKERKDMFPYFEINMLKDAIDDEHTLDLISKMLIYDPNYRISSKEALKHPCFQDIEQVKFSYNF

[7] = target: Protein kinase 7 (PK7), Plasmodium falciparum 3D7 (PF3D7_0213400) (UniProt Q7YTF7); experiment: inhibition of Plasmodium PK7 catalytic activity – biochemical, TCAMS antimalarial set, Kinase-Glo luminescence (AID 1159587); conditions: recombinant PfPK7, Kinase-Glo ATP depletion luminescence
Chain of Protein kinase 7 (PK7), Plasmodium falciparum 3D7 (PF3D7_0213400) (Q7YTF7 1-343): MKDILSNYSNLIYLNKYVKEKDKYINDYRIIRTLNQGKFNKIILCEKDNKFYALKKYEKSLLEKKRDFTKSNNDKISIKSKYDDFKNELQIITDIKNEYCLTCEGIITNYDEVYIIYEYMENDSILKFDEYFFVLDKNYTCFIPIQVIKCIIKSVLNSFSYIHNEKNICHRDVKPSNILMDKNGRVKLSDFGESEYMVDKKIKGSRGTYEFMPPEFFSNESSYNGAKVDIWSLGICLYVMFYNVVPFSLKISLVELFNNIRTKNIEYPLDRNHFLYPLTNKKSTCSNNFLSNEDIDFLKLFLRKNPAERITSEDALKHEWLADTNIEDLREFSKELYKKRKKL

[8] = target: Calcium-dependent protein kinase 4 (Plasmodium falciparum (isolate 3D7)) (UniProt Q8IBS5); experiment: PfCDPK4 kinase inhibitors, biochemical, TCAMS library (AID 1159588; cut-off not given, nearly all actives have IC50 up to about 0.91 µM); conditions: recombinant PfCDPK4, Kinase-Glo ATP depletion luminescence
Chain of Calcium-dependent protein kinase 4 (Plasmodium falciparum (isolate 3D7)) (Q8IBS5 whole entry, looked up): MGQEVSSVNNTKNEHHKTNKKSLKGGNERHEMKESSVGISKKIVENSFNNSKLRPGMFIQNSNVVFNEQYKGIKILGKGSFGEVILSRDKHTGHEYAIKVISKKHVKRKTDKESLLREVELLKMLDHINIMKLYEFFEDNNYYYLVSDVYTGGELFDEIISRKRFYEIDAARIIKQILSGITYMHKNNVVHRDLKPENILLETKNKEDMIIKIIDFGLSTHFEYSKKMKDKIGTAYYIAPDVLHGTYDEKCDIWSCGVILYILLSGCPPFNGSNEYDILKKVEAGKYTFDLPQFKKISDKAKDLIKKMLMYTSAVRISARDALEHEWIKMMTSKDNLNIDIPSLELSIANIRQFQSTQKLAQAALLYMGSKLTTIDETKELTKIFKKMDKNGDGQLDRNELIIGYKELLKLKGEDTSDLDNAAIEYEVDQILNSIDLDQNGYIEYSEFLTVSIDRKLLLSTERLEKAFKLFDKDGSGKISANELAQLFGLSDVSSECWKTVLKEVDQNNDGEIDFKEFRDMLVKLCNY

Structure (SMILES)	growth inhibition [1]	inhibition [2]	inhibition [3] [%]	growth inhibition [4]	outcome [5]	outcome [6]	outcome [7]	outcome [8]
CC(C)CNCc1cccc(-c2ccccc2CNC2CCN(Cc3ccccc3)CC2)c1	39%	25%	-6	100% (active)	inactive	inactive	inactive	inactive
CC(=O)Nc1ccc(COc2ccc(Nc3ccnc4cc(-c5ccccn5)ccc34)cc2)cc1	94% (active)	99% (active)	3	99% (active)	inactive	inactive	inactive	inactive
Nc1nc(N)c2c(ccc3c2ccn3CCCC2CCCNC2)n1 (stereo unspecified)	55% (active)	67% (active)	-4	98% (active)	inactive	inactive	inactive	inactive
OC(CNCc1cccc(Oc2ccc(Cl)cc2)c1)c1cccc(C(F)(F)F)c1 (stereo unspecified)	78% (active)	-1%	3	94% (active)	inactive	inactive	inactive	inactive
CCCCNc1ccc(C(=O)NC2CCN(C[C@H](O)c3ccnc4ccc(OC)cc34)CC2)cc1	64% (active)	12%	-8	90% (active)	inactive	inactive	inactive	inactive
COc1ccc2nc(-c3cc(-c4ccc(NC(=O)C(C)C)cc4)cnc3N)[nH]c2c1	47%	43%	3	101% (active)	inactive	inactive	inactive	inactive
O=S(=O)(Nc1cccc(CCN2CCC(N3CCCCC3)CC2)c1)c1cccc2cccnc12	17%	0%	1	98% (active)	inactive	inactive	inactive	inactive
O=C(C=Cc1ccc(Cl)c(Cl)c1)NCCCCCN1CCC(CCCNS(=O)(=O)c2ccc(F)cc2)CC1	20%	52% (active)	4	93% (active)	inactive	inactive	inactive	inactive
CC(C)CC(=O)N1CCNC[C@@H]1C(=O)NCCSCc1c(F)cccc1Cl	3%	1%	0	86% (active)	inactive	inactive	inactive	inactive
CN(C)Cc1c(O)ccc2oc(Cc3ccccc3)cc12	94% (active)	0%	0	99% (active)	inactive	inactive	inactive	inactive
Nc1ncc(-c2ccc3nccc(-c4ccncc4)c3c2)cc1S(=O)(=O)N1CCCCC1	100% (active)	25%	3	100% (active)	inactive	inactive	inactive	inactive
COc1cc2ncnc(Nc3ccc(Br)c(Cl)c3)c2cc1OC	15%	22%	6	101% (active)	inactive	inactive	inactive	inactive
CCOC(=O)c1cn(CC)c2cc(N3CCCCCC3)c(F)cc2c1=O	89% (active)	-2%	3	94% (active)	inactive	inactive	inactive	inactive
C(=Cc1ccccc1)C=NNc1ccnc2ccccc12	100% (active)	24%	5	100% (active)	inactive	inactive	inactive	inactive
CN(C)Cc1ccc(-c2ccc(NC(=O)c3ccc4c(=O)n(Cc5ccccc5)cnc4c3)cc2)cc1	39%	94% (active)	-2	100% (active)	inactive	inactive	inactive	inactive
c1ccc(COc2ccc(Nc3ncnc4cnc(-c5ccc(CNc6cccnc6)o5)cc34)cc2)cc1	19%	2%	3	96% (active)	inactive	inactive	inactive	inactive
CC(C)c1ccc(N(CC(=O)N/N=C/c2ccc(C(F)(F)F)cc2)S(=O)(=O)c2ccc(C(F)(F)F)cc2)cc1	44%	2%	3	91% (active)	inactive	inactive	inactive	inactive
O=C(N[C@H]1CCN(Cc2ccc(OCCN3CCNCC3)c(Cl)c2)C1)c1ccc(Cl)c(Cl)c1	5%	50% (active)	-1	101% (active)	inactive	inactive	inactive	inactive
Cc1cc2nc(-c3ccc(OCC(=O)NCc4cccc(C(F)(F)F)c4)cc3)[nH]c2cc1C	1%	4%	-4	94% (active)	inactive	inactive	inactive	inactive
O=C(Nc1cccc(OC2CCN(Cc3ccccc3)CC2)c1)c1ccc(Cl)c(Cl)c1	45%	16%	-4	101% (active)	inactive	inactive	inactive	inactive
CCOc1ccc(-c2n[nH]c(C(F)(F)F)c2-c2ccccc2OC)c(O)c1	12%	22%	-5	86% (active)	inactive	inactive	inactive	inactive

Structure (SMILES)	growth inhibition [1]	inhibition [2]	inhibition [3] [%]	growth inhibition [4]	outcome [5]	outcome [6]	outcome [7]	outcome [8]
O=C(CCCCCNC(=O)c1ccc(O)c(-c2ccc(Cl)c(Cl)c2)c1)NCCc1ccc(Cl)c(Cl)c1	20%	57% (active)	-6	97% (active)	inactive	inactive	inactive	inactive
COc1ccccc1CCNc1nc(C)cc(N[C@@H](Cc2ccccc2)C(=O)Nc2ccccc2)n1	86% (active)	30%	0	101% (active)	inactive	inactive	inactive	inactive
Cc1ccc(NC(=O)c2ccc(Cl)cc2)cc1-c1ccc(C(=O)Nc2ccncc2)cc1	5%	36%	3	98% (active)	inactive	inactive	inactive	inactive
COc1ccc(Br)cc1/C=C/C(=O)Nc1ccc(C2CCN(C)CC2)cc1	61% (active)	11%	-3	101% (active)	inactive	inactive	inactive	inactive
O=C(N[C@@H](Cc1ccccc1)[C@H](O)CNC1CCOCC1)c1cc(C2CCCC2)cc(N2CCCCS2(=O)=O)c1	98% (active)	3%	-1	100% (active)	inactive	inactive	inactive	inactive
CC(CNc1ccnc(Nc2ccc3[nH]c(=O)[nH]c3c2)n1)c1ccccc1 (stereo unspecified)	2%	50% (active)	6	99% (active)	inactive	inactive	inactive	inactive
O=C(Nc1ccc(-c2ccc(-c3nc4ccc(C(F)(F)F)cc4[nH]3)s2)cc1)c1cnc[nH]1	61% (active)	66% (active)	5	92% (active)	inactive	inactive	inactive	inactive
Nc1ccc(-c2cc(Cl)cc(Cl)c2)cc1-c1cc2ccccc2[nH]1	97% (active)	-9%	0	101% (active)	inactive	inactive	inactive	inactive
Fc1ccc2nc(-c3ccc(-c4ccc(CN5CCN(CCN6CCOCC6)CC5)cc4)s3)[nH]c2c1	98% (active)	39%	-3	99% (active)	inactive	inactive	inactive	inactive
O=C(Nc1cccc(C(F)(F)F)c1)c1ccc(S(=O)(=O)NC2CCN(CC3CCCCC3)CC2)cc1	-3%	25%	0	83% (active)	inactive	inactive	inactive	inactive
COc1ccc(C2N=C(N)N=C(N)N2OCc2ccccc2)cc1OC (stereo unspecified)	2%	1%	0	95% (active)	inactive	inactive	inactive	inactive
CC(C)(C)c1ccc(CN2CCCCC(NC(=O)c3cc(-c4ccccc4F)cs3)C2)cc1 (stereo unspecified)	99% (active)	6%	3	101% (active)	inactive	inactive	inactive	inactive
CCN(CC)CCNC(=O)c1ccc(NC(=O)c2cc(-c3ccncc3)nc3ccccc23)cc1	2%	1%	-3	97% (active)	inactive	inactive	inactive	inactive
CCn1ccc2c(N3CCCCS3(=O)=O)cc(C(=O)N[C@@H](Cc3ccccc3)[C@H](O)CNC(C)(C)c3cccc(C(F)(F)F)c3)cc21	98% (active)	6%	-4	97% (active)	inactive	inactive	inactive	inactive
CO/C(=C\C=C/c1cc2cc(Cl)c(Cl)cc2[nH]1)C(=O)NC1CC(C)(C)N(C)C(C)(C)C1	34%	65% (active)	-1	93% (active)	inactive	inactive	inactive	inactive
CC(C)C[C@H](NC(=O)c1ccc(OCCN2CCOCC2)cc1)C(=O)N[C@H](/C=N/N1CC(=O)NC1=O)CCc1ccccc1	67% (active)	10%	0	88% (active)	inactive	inactive	inactive	inactive
COc1cccc(C=CC(=O)N(CCN)Cc2ccccc2)c1	-4%	-14%	-3	99% (active)	inactive	inactive	inactive	inactive
CCCCCCCCCN(CCC)C(=O)[C@@H]1OC(C(=O)OC(c2ccccc2)c2ccccc2)=C[C@H](NC(=O)OC(C)(C)C)[C@H]1NC(C)=O	49%	0%	-1	91% (active)	inactive	inactive	inactive	inactive
N#Cc1ccc(N(CCOc2ccc(Cl)cc2)Cc2ccccc2C(F)(F)F)cc1C(F)(F)F	64% (active)	3%	2	91% (active)	inactive	inactive	inactive	inactive
CCCNCc1ccc(-c2ccc(CN(C(=O)c3nn(-c4ccccc4)nc3C)C3CC3)cc2)nc1	-3%	23%	-2	101% (active)	inactive	inactive	inactive	inactive
COc1ccc2nccc([C@@H](O)CN3CCC(NCc4cnc5c(c4)NC(=O)CS5)CC3)c2c1	29%	-15%	0	87% (active)	inactive	inactive	inactive	inactive
